Hits are enriched below; roughly 18% of the tested compounds scored in any of these assays.
RORg inh = blocks mouse ROR gamma transcriptional activity | P51450 | Drosophila S2 Gal4-RORgamma UAS-luciferase reporter, 20 h | Potency, µM (titrated, usually from 53.6 µM), for the others: at the highest dose activity change, negative = inhibition, actives largely listed as inhibitors | 5.4% of 310,000 active | AID 2551; note: potency is the fitted concentration of half-maximal effect; nearly all actives have a fitted effect of over 60% in size
Target sequence (P51450 whole entry, looked up, the tested form may be a part): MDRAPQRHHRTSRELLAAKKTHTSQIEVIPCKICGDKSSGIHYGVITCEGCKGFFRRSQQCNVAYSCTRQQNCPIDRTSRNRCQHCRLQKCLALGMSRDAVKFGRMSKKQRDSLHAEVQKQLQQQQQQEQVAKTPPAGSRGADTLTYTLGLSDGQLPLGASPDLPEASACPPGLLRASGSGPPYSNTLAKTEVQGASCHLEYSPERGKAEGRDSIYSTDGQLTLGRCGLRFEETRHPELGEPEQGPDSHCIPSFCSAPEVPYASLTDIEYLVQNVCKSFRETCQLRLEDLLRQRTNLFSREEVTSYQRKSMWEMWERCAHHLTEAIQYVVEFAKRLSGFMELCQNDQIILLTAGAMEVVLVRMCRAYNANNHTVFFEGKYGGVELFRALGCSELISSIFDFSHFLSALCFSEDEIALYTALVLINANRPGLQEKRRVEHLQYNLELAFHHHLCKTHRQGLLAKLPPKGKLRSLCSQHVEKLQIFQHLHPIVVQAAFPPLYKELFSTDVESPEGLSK
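In this cell-based reporter format, copper sulfate (700 uM final) drives Gal4–ROR gamma fusion expression from a metallothionein promoter in Drosophila Schneider cells; compounds preincubated 1 hr, reporter read after 20 hr at ambient temperature.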
Gal4-VP16 FLuc = inhibits Gal4-VP16 luciferase reporter, ROR gamma counter-screen | 3.5% of 310,000 active | Potency, µM (doses to about 53.6 µM), for the others: top-dose activity, negative = inhibition, usual class: inhibitors | Drosophila S2 Gal4-VP16 UAS-luciferase, luminescence, 20 h;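 note: Gal4-VP16 expression switched on by copper sulfate through the metallothionein promoter; potency is the fitted concentration of half-maximal effect; nearly all actives have a fitted effect of over 50% in size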
IL1B secr inh = blocks inflammasome-driven IL-1 beta release; THP-1 LPS/ATP IL-1B secretion, AlphaLISA, 16 h; stronger effect = lower value; 4.7% of 360,000 active; activity change, % at 57.5 µM; in the data active = activity change below about -50%; inconclusive = mostly about -30% to -49%
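Secreted IL-1B measured by AlphaLISA bead assay after 16 h compound exposure of THP-1 cells; compounds (final up to 57.5 uM) added 1 h before LPS (250 ng/mL) and ATP (1.25 mM) stimulation; lower signal means less secretion.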
DT40 TDP1 no CPT = qHTS for Inhibitors of human tyrosyl-DNA phosphodiesterase 1 (TDP1): qHTS in cells in absence of CPT; Potency, µM (highest dose often 46.2 µM), without a hit: top-dose activity change, negative = growth inhibition, hits mostly inhibitors; DT40 Tdp1-/- hTDP1 cells, no CPT, ATP luminescence, 48 h; 15% of 420,000 active; AID 686978, 2013; note: potency is the fitted concentration of half-maximal effect; nearly all actives have a fitted effect of over 55% in size
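Stably hTDP1-transfected Tdp1-null chicken DT40 cells were treated with library compounds minus camptothecin and grown for at least 48 hr at 37 °C, after which cellular ATP was quantified by luminescence.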
DT40 TDP1 CPT = DT40-hTDP1 cell growth loss with CPT | chicken DT40 Tdp1-/-;hTDP1 cells + 20 nM CPT, ATP luminescence, 48 h | 12% of 420,000 active | AID 686979 | Potency, µM (highest dose often 46.2 µM), for inactives: top-dose activity change, negative = growth inhibition, usual class: inhibitors; note: potency is the fitted concentration of half-maximal effect; nearly all actives have a fitted effect of over 55% in size
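Chicken DT40 Tdp1-/- cells stably complemented with human TDP1 were seeded at 400 cells/well in medium containing 20 nM camptothecin, exposed to pin-transferred compounds, and grown at 37 °C for at least 48 hr. Viability was read as ATP luminescence.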
LDHA inh = inhibitors of human lactate dehydrogenase A. P00338. purified LDHA, NADH/diaphorase-resazurin fluorescence; stronger effect = lower value. activity change, % (values are at about 110 or 230 µM). 0.15% of 480,000 active; in the data active = activity change below about -30%; inconclusive = mostly about -25% to -30%;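 note: plate controls were DMSO wells for no effect and wells without enzyme for full effect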
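Human LDH5 at 2 nM final in Tris HCl pH 7.4 with 0.06 mM NADH and 0.2 mM pyruvate, reacted 5 minutes at room temperature. Remaining NADH coupled via diaphorase/resazurin; resorufin fluorescence read at 0 and 20 minutes, normalized to enzyme-free and DMSO wells.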
The depositor's hits bear a star; i = inactive; ? = inconclusive; · = no result given; [ ] = dose if it differs, or a comment. Unless noted, calls come from the whole dose curve; as a rule, active = well fitted curve in the direction sought with a large enough effect; inconclusive = small, poorly fitted or top-dose-only effect, or another doubt; inactive = no such curve, though single readings can be large; an effect the other way counts as inactive or inconclusive. Unless noted, % is set by controls: 0 for no effect and ±100 for the full control effect.

SMILES | RORg inh | Gal4-VP16 FLuc | IL1B secr inh | DT40 TDP1 no CPT | DT40 TDP1 CPT | LDHA inh
C=CCc1c(C)nc(SC)nc1Nc1ccc(C(=O)O)cc1 | 1% | -7% | 11 | -12% | -10% | -7
CCCCn1c(SCC(=O)Nc2ccc3c(c2)OCO3)nc2c1c(=O)n(C)c(=O)n2C | ? | -22% | -20 | ? | 16µM* | -2
Cc1ccc(NC(=O)c2sc3ncn(CC(=O)N4CCN(c5ccccn5)CC4)c(=O)c3c2C)cc1Cl | 23% | -13% | 17 | 15µM* | ? | -2
Cc1cc([N+](=O)[O-])ccc1-c1ccc(C2Nc3ccccc3C(=O)N2O)o1 (stereo unspecified) | ? | 0.71µM* | 58 | 23µM* | 23µM* | -6
CCCCC(=O)N(C)C(c1ccccc1)c1c[nH]c2ccccc12 (stereo unspecified) | · | · | · | · | · | 1
O=c1[nH]nc(-c2ccco2)c2c1Nc1nnnn1C2c1ccc(F)cc1 (stereo unspecified) | · | · | · | · | · | 9
COc1ccc(C(C)=O)cc1CC(=O)OCc1ccc(C#N)cc1 | · | · | · | · | · | 7
Cc1cccc2sc(N3CCN(C(=O)c4cccs4)CC3)nc12 | · | · | -78* | -28% | -15% | -2
Cc1ccc(Nc2nc3nonc3nc2Nc2cccc(C(F)(F)F)c2)cc1Cl | · | · | · | 0.46µM* | 0.52µM* | -5
Cc1ccc(-c2nn(CC(=O)Nc3ccc(F)cc3)c(=O)c3ccccc23)cc1 | · | · | · | · | · | -6
CCc1ccc(N(CC(=O)NC(C)(C)C)C(=O)CNC(=O)c2cccs2)cc1 | -5% | -8% | -3 | 0% | -3% | -8
Cc1ccc(C(=O)NCCn2ccc3ccccc32)cc1[N+](=O)[O-] | 17% | 4% | ? | 8.2µM* | 13µM* | 6
CC(C)OCCCNC(=O)c1cc2c(-c3ccc(Cl)cc3)nn(C)c2s1 | · | · | · | 21µM* | ? | -5
CC(C)=CCN1CCN(Cc2cn(C(C)C)c3ccccc23)CC1CCO (stereo unspecified) | -25% | -8% | -4 | 23µM* | 18µM* | 0
O=C(COC(=O)c1ccccc1NS(=O)(=O)c1cc([N+](=O)[O-])ccc1Cl)c1ccccc1 | -24% | 0%[10 µM] | · | · | · | ·
O=C(Nc1cccc(C(F)(F)F)c1)Nc1nnc([C@@H]2C[C@H](O)[C@@H](CO)O2)s1 | · | · | -9 | ? | 18µM* | -15
CCOc1ccc(S(=O)(=O)N2CCCCC2)cc1NC(=O)Cc1cccs1 | · | · | 8 | 18µM* | ? | -4
COc1ccc(-c2cc(C(=O)N3CCC(C(N)=O)CC3)c3ccccc3n2)cc1OC | · | · | · | · | · | -1
O=c1c2ccccc2oc2cc(-c3ccc(CN4CCOCC4)cc3)ccc12 | · | · | 0 | 16µM* | 13µM* | 1
CCNC(=O)c1ccccc1OCc1ccc(F)cc1 | · | · | · | · | · | 5
CCCn1nc(C(=O)Nc2nc(-c3ccccn3)cs2)c2ccccc2c1=O | · | · | 124 | 2.3µM* | 7.3µM* | 2
Cc1ccc(-c2n[nH]c(=O)c3ccccc23)cc1S(=O)(=O)N(C)C1CCCCC1 | · | · | · | · | · | 14
O=C(c1cc([N+](=O)[O-])ccc1Cl)N1CCN(c2ccccc2)CC1 | 17% | -3% | -8 | -18% | 22% | -6
CCCCCCC(=O)OCC(=O)c1ccc2c(c1)NC(=O)CO2 | -15% | -4% | -20 | 13µM* | 8.2µM* | -7
Cc1c(-c2ccccc2)oc2c(C(=O)NCc3ccccc3CN(C)C)cccc2c1=O | · | · | · | · | · | 5
SMILES | RORg inh | Gal4-VP16 FLuc | IL1B secr inh | DT40 TDP1 no CPT | DT40 TDP1 CPT | LDHA inh
CN(C(=O)CSc1nc2ccccc2n1CCc1ccccc1)C1CCS(=O)(=O)C1 (stereo unspecified) | 16µM* | ? | ? | -21% | -24% | -5
C=CCNC(=S)NNC(=O)CSc1nc2ccccc2s1 | 7.1µM* | ? | 35 | -29% | 11% | -5
CCOC(=O)c1oc2cc(O)c(CC)cc2c(=O)c1-c1cscn1 | 39% | -19% | 33 | -16% | -6% | -1
O=c1oc2ccc(Br)cc2cc1S(=O)(=O)N1CCCCCC1 | · | · | · | · | · | 5
CS(=O)(=O)c1cccc(-c2nnc(NC(=O)c3ccc(S(=O)(=O)N4CCCC4)cc3)o2)c1 | · | · | -3 | 3% | -1% | 0
NS(=O)(=O)c1ccc(NC(=O)CSC2CCCCC2)cc1 | 2% | 23% | 8 | 29µM* | 16µM* | -3
O=C(O)CCCC(=O)Nc1cccc(-c2nc3ccccc3[nH]2)c1 | -18% | -17% | 1 | -6% | -7% | -15
C[C@@H](C(=O)NCCc1ccccc1F)N1C(=O)N2CCc3c([nH]c4ccccc34)[C@@]2(C)C1=O | 44% | -8% | -10 | 9.2µM* | 12µM* | -3
CCOC(=O)N/N=C/C(Cl)=C/c1ccccc1 | ? | ? | -53* | ? | -26% | -10
O=C1c2ccccc2C(=O)N1CCCc1nc2ccccc2c(=O)n1Cc1ccco1 | -3% | 2% | -2 | 16µM* | 21µM* | -5
FC(F)(F)c1cccc(Sc2nc(-c3ccccc3)nnc2C(F)(F)F)c1 | 3.5µM* | ? | -118* | 12µM* | 8.2µM* | -1
Cc1ccc2c(c1)OC=CC(C(=O)Nc1ccc(Cl)c(Cl)c1)=C2 | · | · | · | · | · | 0
CCn1c(SCC(=O)N2CCCCCC2)nc2ccccc2c1=O | 8% | 20% | -11 | ? | 21µM* | -4
COCCN1C(=O)C(=O)/C(=C(/O)c2ccccc2)C1c1ccccc1 (stereo unspecified) | · | · | · | · | · | 2
C/C(=C/C=N/Nc1nc(N2CCCCC2)nc(N2CCCCC2)n1)c1ccccc1 | -29% | 4% | -12 | ? | -27% | -5
COc1ccc(C2=Nc3cccc4cccc(c34)N2)cc1 | -6% | -16% | 17 | 16µM* | ? | -6
O=C(Nc1ccc(N=Nc2ccccc2)cc1)c1ccccc1Cl | -3% | -1% | -67* | -28% | ? | 0
Cc1cc(C(=O)N2CCN(c3ccc([N+](=O)[O-])cc3)CC2)n[nH]1 | 1% | 7% | -11 | 2.6µM* | 3.3µM* | -5

Screening results as filed in PubChem.
